Compounds with a hit are over-represented: about 5.2% of the library has one in this group of screens.
PLK1 PBD inh: qHTS for Inhibitors of PLK1-PDB (polo-like kinase 1 - polo-box domain): Primary Screen; Serine/threonine-protein kinase PLK1 (Homo sapiens), P53350; Plk1 PBD binding of FITC phosphopeptide, fluorescence polarization; Potency, µM, for the others: max response, negative = inhibition, most hits filed as inhibitors; 360,000 compounds, 2.8% hits; also: series mostly up to about 57 µM; nearly all actives have a fitted effect of over 65% in size
Sfp PPTase inh: qHTS Assay for Inhibitors of Bacillus subtilis Sfp phosphopantetheinyl transferase (PPTase). AID 1490, 2009. 4'-phosphopantetheinyl transferase ffp (Bacillus subtilis), Q9F4F7. 310,000 compounds, 3.5% hits. Potency, µM, for inactives: largest response in the series, negative = inhibition, usual class: inhibitors. Biochemical Sfp PPTase activity, qHTS;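 also: the enzyme is Sfp with the accession as filed and its product quenches rhodamine fluorescence; 0% = enzyme reaction without inhibitor and -100% = no enzyme wells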
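After 15 min at room temperature with compound, 15 nM Sfp received 5 uM rhodamine-CoA plus 12.5 uM BHQ-2-ybbR (50 mM Hepes pH 7.6, 10 mM MgCl2). Rate came from the fluorescence difference over 30 min, ex 525/em 598 nm.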
TrxR1 substrate: qHTS Assay for Substrates of Mammalian Selenoprotein Thioredoxin Reductase 1 (TrxR1): qHTS | 390,000 compounds, 0.01% hits | AID 588456, 2011 | Potency, µM (titrated, usually from 114 µM), without a hit: top-dose activity change, negative = substrate turnover | purified TrxR1 substrate turnover, NADPH consumption readout; also: nearly all actives have a fitted effect of over 50% in size
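Rat TrxR1, dispensed at 90 nM, was prereduced with 400 uM NADPH (final) for 5 min at ~22 deg C, then incubated with compound 15 min before 400 uM selenite. A first-read NADPH fluorescence drop versus no-compound background flagged substrates.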
VDR inhibitor: Inhibitors of the vitamin D receptor (VDR): qHTS; 400,000 compounds, 0.93% hits; VDR-SRC2-3 peptide fluorescence polarization, 2 h; AID 504847, 2011; Potency, µM, for inactives: max response, negative = inhibition, most hits filed as inhibitors; Vitamin D3 receptor (Homo sapiens), P11473
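After 23 nl compound addition and a short centrifugation, plates sat for 2 hours at ambient temperature; polarization of fluorescence then indicated loss of VDR binding to peptide SRC2-3.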
TrxR1 inh: qHTS Assay for Inhibitors of Mammalian Selenoprotein Thioredoxin Reductase 1 (TrxR1): qHTS; recombinant rTrxR1, NADPH fluorescence consumption, selenite substrate; Potency, µM (top dose mostly 114 µM), without a hit: at the top dose activity change, negative = inhibition, usual class: inhibitors; 390,000 compounds, 1% hits; also: nearly all actives have a fitted effect of over 65% in size
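Rat TrxR1 (90 nM in the dispensed reagent) was pre-reduced with 400 uM NADPH for 5 min at room temperature, then incubated with compound for 15 min. After 400 uM selenite was added, NADPH fluorescence (Ex 340/Em 450 nm) was followed for 8 min.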
mIDH1 inhibitor: qHTS for Inhibitors of mutant isocitrate dehydrogenase 1 (IDH1): qHTS. Isocitrate dehydrogenase [NADP] cytoplasmic (Homo sapiens), O75874. 390,000 compounds, 0.093% hits. IDH1-R132H enzyme, NADPH consumption, diaphorase/resazurin fluorescence. Potency, µM (highest dose often 76.6 µM), for the others: at the top dose activity change, negative = inhibition, most hits filed as inhibitors. AID 602179, 2012; also: nearly all actives have a fitted effect of over 65% in size
Target sequence (O75874 whole entry R132H, stated change not applied): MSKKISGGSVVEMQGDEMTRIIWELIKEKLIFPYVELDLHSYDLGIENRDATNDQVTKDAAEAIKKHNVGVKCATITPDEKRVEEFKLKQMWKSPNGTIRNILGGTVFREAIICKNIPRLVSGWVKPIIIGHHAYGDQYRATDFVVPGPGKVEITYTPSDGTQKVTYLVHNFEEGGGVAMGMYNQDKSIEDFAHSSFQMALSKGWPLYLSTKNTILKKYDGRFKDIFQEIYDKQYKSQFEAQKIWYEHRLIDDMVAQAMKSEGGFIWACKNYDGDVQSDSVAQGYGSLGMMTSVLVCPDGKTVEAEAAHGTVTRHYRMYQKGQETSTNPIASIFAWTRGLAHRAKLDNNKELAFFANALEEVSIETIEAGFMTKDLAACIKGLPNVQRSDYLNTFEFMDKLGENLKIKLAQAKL
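IDH1-R132H (0.5 ug/mL) preincubated 30 min with compound, then NADPH (0.016 mM) and alpha-KG (2 mM) added; 80 min at RT, pH 7.5. Remaining NADPH coupled via diaphorase/resazurin to fluorescence (540/590 nm); concentration-response curves normalized to no-enzyme control.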
Active calls of the source: *; ? = inconclusive; · = no result given; ! = not confirmed by another sample; [ ] = remark or other dose. Calls follow the shape of the dose curve; as a rule, active = well fitted curve in the direction sought with a large enough effect; inconclusive = small, poorly fitted or top-dose-only effect, or another doubt; inactive = no such curve, though single readings can be large; an effect the other way counts as inactive or inconclusive. Unless noted, % is scaled to controls: 0 for no effect and ±100 for the full control effect; potency is read from the fitted curve at half-maximal effect.

SMILES | PLK1 PBD inh | Sfp PPTase inh | TrxR1 substrate | VDR inhibitor | TrxR1 inh | mIDH1 inhibitor
CCNC(=O)NC(=O)CSc1ccc2ccccc2c1 | 27µM* | 5% | 10%[57.1 µM] | ? | 37%[57.1 µM] | 7%
CN1C(=O)CC(=O)N(C)c2cc(S(=O)(=O)N(C)Cc3ccccc3)ccc21 | 7.5µM* | 89µM* | 5% | ? | 16% | -4%
Cc1ccc(C2=NN(C(=O)CSc3nnnn3C)C(c3ccco3)C2)cc1 (stereo not drawn) | -2% | · | 5% | 19% | ? | 10%
COC(=O)C1(C(=O)OC)CC2=C[C@H](CC2=O)Cc2ccccc2[C@@H]1C[N+](=O)[O-] | · | -14% | · | 50µM*! | · | ·
CN(CCO)c1cc(N2CCC3(CC2)OCCO3)c2nonc2c1[N+](=O)[O-] | -11% | 6% | -33% | 3% | 28µM* | 7%
COc1cccc(-c2nccc(NC3CCNCC3)n2)c1 | · | 2% | · | 5% | · | ·
COC(=O)C(=Cc1ccccc1[N+](=O)[O-])C(=O)OC | -28% | -15% | 3% | ? | 56µM* | -8%
CCN1CCN(C(c2cccnc2)c2c(NC(=O)c3ccco3)sc(C)c2C)CC1 (stereo not drawn) | -4% | · | -6% | -6% | ? | -3%
C=CCOc1c(Cl)cc(CNc2ccc(N(C)C)cc2)cc1OC | -9% | 3.5µM* | -10% | 2.2µM* | ? | 26%
COC(=O)c1cc2c(cc1NC(=O)c1cnn(-c3ccc(C)cc3)c1-n1cccc1)OCO2 | · | · | 0% | 5% | 24% | -15%
CCCCC1=CC2=CC(=O)C(C)(OC(=O)CC)C(=O)C2=CO1 (stereo not drawn) | ? | 10% | 4%[57.1 µM] | -12% | -3%[57.1 µM] | -8%
CC1(C(=O)Nc2ccc(Cl)cc2)Cc2c(-c3cccc(C(F)(F)F)c3)ccnc2O1 (stereo not drawn) | 2% | · | · | · | · | ·
CC(C)C[C@H](NC(=O)[C@H](Cc1ccccc1)NC(=O)[C@@H]1CCCN1C(=O)[C@H](CC(=O)O)NC(=O)[C@@H]1CCC(=O)N1)C(=O)N[C@@H](CCCN=C(N)N)C(=O)N[C@@H](Cc1ccccc1)C(N)=O | · | 13% | · | 11% | · | ·
CC(NC(=O)Cc1ccc(-c2ccccc2)cc1)c1ccccc1 (stereo not drawn) | 27µM* | ? | -3% | ? | -3% | 0%
COc1ccc2c(c1)S/C(=C\C(=O)c1ccncc1)N2C | 0% | 8.9µM* | -2% | 8% | -2% | 3%
CCOc1cc(/C=N/n2cnnc2)ccc1OS(=O)(=O)c1ccccc1 | 0% | -6% | 3%[57.1 µM] | -3% | 7%[57.1 µM] | 7%
Cc1ccc(C)c2c1NC(C(=O)O)C1CC=CC21 (stereo not drawn) | · | · | 6% | -22% | 3.2µM* | ·
CCn1c(=S)[nH]c2sc3c(c2c1=O)CCCC3 | -29% | 2% | 1% | ? | ? | 0%
O=C(NC(=S)NNC(=O)c1cccs1)c1ccccc1 | -28% | -21% | -3% | -11% | ? | 0%
O=C(COC(=O)CCSc1ccc(F)cc1)NCc1ccc(F)cc1 | -13% | · | -4% | -11% | 12% | 5%
COC(=O)c1ccc([C@H]2Nc3ccc(S(=O)(=O)Nc4ccc(F)cc4)cc3[C@H]3C=CC[C@H]32)cc1 | · | · | -3% | -5% | 71µM* | -14%
O=C(c1ccccc1)N1N=C(c2ccccc2)CC1c1ccccc1O (stereo not drawn) | 3.4µM* | 10µM* | 4%[11.4 µM] | ? | 13%[57.1 µM] | 1%
Clc1cccc(C2Nc3cccc4cccc(c34)N2)c1 | ? | -28% | 0% | -27% | 25µM* | -6%
C/C(=C\C(=O)c1ccc(C)o1)Nc1ccc2c(c1)OCO2 | -5% | -3% | 0% | 6% | ? | 16%
O=C(CCCN1C(=O)/C(=C\c2cccs2)SC1=S)Nc1ccc(C(=O)O)cc1 | -26% | -1% | 79µM* | 24% | -21% | -4%
Cc1ccc2c(c1)C(c1ccccc1)C(=O)O2 (stereo not drawn) | -18% | 50µM* | 5%[57.1 µM] | -28% | -9%[57.1 µM] | 4%
